Tested on: not listed separately
Experiment: small-molecule binders of probe aNOTCH2, primary screen, biochemical, small-molecule microarray, 635/667 nm fluorescence (AID 1121);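 note: score merges feature fluorescence read at 667 nm with its signal to noise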
Conditions: higher = more signal

SMILES	composite z-score
CCCCCN1CC=CC23O[C@@H]4C=CCOC(=O)[C@@H]4[C@H]2C(=O)N(C(C)CO)[C@@H]3C1=O (some centres not stated)	-0.12
CO[C@H]1O[C@H](CO)[C@@H](OC(=O)Nc2cccc(F)c2)[C@H](OC(=O)Nc2ccccc2)[C@H]1OC(=O)Nc1ccccc1	-0.0664
NC(=O)[C@@H]1[C@H]2C(=O)O[C@H](c3ccccc3)[C@H](c3ccccc3)N2[C@H](c2ccc(O)cc2)[C@@]12C(=O)Nc1ccc(C#CC3=CCCCC3)cc12	-0.117
C=CC1c2cc(O)c(OC)cc2CCN1Cc1cccc(OC(F)(F)F)c1 (configuration not stated)	-0.16
CC(C)[Si](C#CCCCC#N)(O[C@H](c1ccccc1)c1cn(Cc2cccc(Cl)c2)nn1)C(C)C	-0.11
COC(=O)c1c2oc(c1C(=O)OC)C(=O)NC1(CCCCC1)c1cn(nn1)C[C@H](Cc1ccccc1)NC(=O)N[C@H](CO)CC2	-0.167

Biological target: Carbonic anhydrase 2 (Homo sapiens) (UniProt P00918)
Experiment: CAII small-molecule binders, profiling panel, biochemical, small-molecule microarray, Alexa647-labelled CAII (AID 1122)
Conditions: CAII-A647 binding fluorescence, higher = more signal

SMILES	composite z-score
O=C1O[C@@H](c2ccccc2)[C@@H](c2ccccc2)N2[C@@H](c3ccc(OCCO)cc3)[C@]3(C(=O)Nc4ccc(C#CC5=CCCCC5)cc43)[C@@H](C(=O)N3CCCCCCC3)[C@H]12	0.776
CN1C(=O)C2C=CC(C(O)c3ccccc3)N(N3CCCCC3)C2C1=O (configuration not stated)	0.846
C[C@H]1C2[C@H](Cc3ccccc3)NC(=O)[C@]23C(=O)NCC(=O)N2CCC[C@H]2C(=O)NC/C=C/CCC/C=C/C3[C@@H]2O[C@]12C (some centres not stated)	-0.17
NC(=O)NCC#Cc1ccc2c(c1)[C@]1(C(=O)N2)[C@H](C(=O)O)[C@H]2C(=O)O[C@H](c3ccccc3)[C@H](c3ccccc3)N2[C@@H]1c1ccc(O)cc1	0.205
O=C(O)C1N=C(c2ccc(OCCCO)cc2)N(c2ccccc2)O1 (configuration not stated)	0.589
CN(C)CCCCCCNC(=O)[C@@H]1C[C@@H]2C(=O)N[C@@H](CCCC[N+](C)(C)C)C(=O)N2[C@@H]1c1ccc(O)cc1	0.797
O=C1OCC=C[C@H]2OC34C=CCN(CCN5CCOCC5)C(=O)[C@H]3N(CCO)C(=O)[C@@H]4[C@@H]12 (some centres not stated)	0.764
CS(=O)(=O)CCOC(=O)C1=CC(CCCO)=CC(C2CC2)N(Cc2cc3c(cc2Br)OCO3)C=C1C(=O)OCCS(C)(=O)=O (configuration not stated)	0.774
CCCC=C(CCC)[C@@H](NS(=O)(=O)c1ccc(Cl)cc1)c1ccc(C(=O)OC)cc1	0.805
[N-]=[N+]=Nc1ccccc1C[C@@]1(C(=O)N2CCCCC2)N=C(c2ccc(OCCCO)cc2)O[C@@H]1c1ccccc1N=[N+]=[N-]	0.299
O=C1O[C@H](c2ccccc2)[C@H](c2ccccc2)N2[C@H]1[C@@H](C(=O)NC[C@H](O)c1ccccc1)[C@]1(C(=O)Nc3ccc(C#CC4=CCCCC4)cc31)[C@H]2c1ccccc1OCCO	0.343
C=CCC(OC(C)=O)[C@@H]1[C@@H](N(Cc2cc3ccccc3o2)C(=O)Cc2ccc(OC)cc2)c2cc(OCCCO)ccc2N1C(=O)c1ccc2ccccc2c1 (some centres not stated)	0.386
O=C1[C@H]2C=C(I)[C@H](C[C@@H]2OCCCCO)[C@@]12CO2	0.758
[N-]=[N+]=Nc1ccccc1C[C@]1(C(=O)NCC(O)CO)N=C(c2ccc(OCCCO)cc2)O[C@H]1c1ccccc1 (some centres not stated)	0.629
O=C1O[C@H](c2ccccc2)[C@H](c2ccccc2)N2[C@H]1[C@@H](C(=O)NC[C@H](O)c1ccccc1)[C@]1(C(=O)Nc3ccccc31)[C@H]2c1ccc(O)cc1	0.66
CCN(CC)c1ccc(N2CC=CC34O[C@@H]5C=CCOC(=O)[C@@H]5[C@H]3C(=O)N(CCCCCCO)[C@@H]4C2=O)cc1 (some centres not stated)	0.909
CC1CC/C=C\[C@H]2OC34C=CCN(c5ccc6ccccc6c5)C(=O)[C@H]3N(CCO)C(=O)[C@@H]4C2C(=O)O1 (some centres not stated)	0.829
CC=CC(O)C1C=CC2C(=O)N(C)C(=O)C2N1N(c1ccccc1)c1ccccc1 (configuration not stated)	0.837

SMILES	composite z-score
CCOC(=O)C1=CCC(c2ccc(F)cc2)N(S(=O)(=O)c2ccc(C)cc2)C1 (configuration not stated)	0.397
O=C1C2C=CC(C(O)C=Cc3ccc([N+](=O)[O-])cc3)N(Nc3ccccc3F)C2C(=O)N1c1ccccc1 (configuration not stated)	0.651
C=CCN1Cc2ccccc2[C@@H]2OC(c3ccc(OCCCO)cc3)=N[C@]2(CCS(=O)(=O)c2ccccc2)C1=O	0.254
O=C(CS)NCCCCCNC(=O)[C@H]1C[C@H]2C(=O)NCC(=O)N2[C@H]1c1ccc(O)cc1	0.281
[N-]=[N+]=NCc1ccccc1[C@@H]1OC(c2ccc(OCCCO)cc2)=N[C@]1(CCS(=O)(=O)c1ccccc1)C(N)=O	0.637
C=CCN1C(=O)[C@]2(Cc3ccccc3)N=C(c3ccc(OCCCO)cc3)O[C@@H]2c2ccccc21	0.414
O=C1OCCC/C=C\[C@H]2OC34C=CCN(c5ccc6ccccc6c5)C(=O)[C@H]3N(CCCCCO)C(=O)[C@@H]4C12 (some centres not stated)	0.828
CCOc1cc(C(O)C2C=CC3C(=O)N(c4ccccc4)C(=O)C3N2Nc2ccc(C(C)C)cc2)ccc1O (configuration not stated)	0.79
[N-]=[N+]=Nc1ccccc1C[C@]1(C(=O)N2CCCCC2)COC(c2ccc(OCCCO)cc2)=N1	0.613
C=C(C(=O)CC[C@H](OC(C)=O)c1ccccc1OCCO)C(C)C	-0.371
Cc1ccc(S[C@]2(C(=O)O)CC(=O)N(C(C)C)[C@@H]2c2ccc(CO)cc2)cc1	0.648
CN(C)C(=O)[C@]1(Cc2ccccc2)N=C(c2ccc(OCCCO)cc2)O[C@@H]1c1ccccc1N=[N+]=[N-]	0.782
CCCCCN1CC=CC23O[C@@H]4C=CCOC(=O)[C@@H]4[C@H]2C(=O)N(C(C)CO)[C@@H]3C1=O (some centres not stated)	0.863
CO[C@H]1O[C@H](CO)[C@@H](OC(=O)Nc2cccc(F)c2)[C@H](OC(=O)Nc2ccccc2)[C@H]1OC(=O)Nc1ccccc1	0.65
NC(=O)[C@@H]1[C@H]2C(=O)O[C@H](c3ccccc3)[C@H](c3ccccc3)N2[C@H](c2ccc(O)cc2)[C@@]12C(=O)Nc1ccc(C#CC3=CCCCC3)cc12	0.411
C=CC1c2cc(O)c(OC)cc2CCN1Cc1cccc(OC(F)(F)F)c1 (configuration not stated)	0.893
CC(C)[Si](C#CCCCC#N)(O[C@H](c1ccccc1)c1cn(Cc2cccc(Cl)c2)nn1)C(C)C	0.442
COC(=O)c1c2oc(c1C(=O)OC)C(=O)NC1(CCCCC1)c1cn(nn1)C[C@H](Cc1ccccc1)NC(=O)N[C@H](CO)CC2	0.269

Reference: PubChem BioAssay
